Structures are written as SMILES. About 2,000 (0.91%) of roughly 220,000 compounds were called active. Another 2% or so got no clear call; they are omitted. Cut-off read from the data, not from the text of the source: inconclusive = inhibition above about 80% without an active follow-up result; inactive = below that; test concentration not stated here. These entries were drawn from the full list. Potency and affinity values are given separately.

The assay is described as follows: M. tuberculosis H37Rv growth inhibitors, H37Rv strain (AID 1626).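 Note: bacteria incubated seven days before Alamar blue readout; 0% = bacteria only wells and 100% = bacteria with antibiotic wells.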 The following applies: stronger effect = higher value, concentration not given here.
`COCCNc1ccc(-c2nn(C)c(=O)c3ccccc23)cc1[N+](=O)[O-]`: the inhibition – broadly, the change of the read-out against control, counted positive when it falls – is -0.74% (inactive).

In the case of `CN1CCN(C(=O)c2ccc(N3CCCC3=O)cc2)CC1`, the inhibition is -13.8% (inactive).

Consider `COc1c(C)cccc1C(=O)Nc1ccc(N2CCOCC2)c(Cl)c1`, for which the inhibition was 6.42% (inactive). Next, `C/C(=N/NC(=O)CNC(=O)CCc1ccccc1)c1ccc(Cl)cc1`: -2.99% (inactive); `O=C(Oc1ccccc1)c1c(Cl)cccc1P(=O)(O)O`: -3.52% (inactive); `CCCc1nnc(-c2cc(OC)c(OC)c(OC)c2)o1`: 0.88% (inactive). On to `Nc1nnc(SCCCC(=O)c2ccc(F)cc2)s1`, for which the inhibition is 7.95% (inactive).

In the case of `Nc1nnc(SCCCC(=O)c2ccc(Br)cc2)s1`, the inhibition is 0.26% (inactive). Next, `COc1ccc(CSc2cccc3cccnc23)cc1[N+](=O)[O-]`: -0.94% (inactive); `Cc1c(C(=O)O/N=C(\N)c2ccccn2)cccc1[N+](=O)[O-]`: -0.03% (inactive); `CCc1nc2ccccc2c(C(=O)Oc2cccc3cccnc23)c1C`: 22.1% (inactive). Next, `Cc1c(C(=O)Nc2cccc3cccnc23)oc2ccccc12`: -1.97% (inactive); `O=[N+]([O-])c1ccccc1OCCOCCOc1cccc2cccnc12`: -5.36% (inactive); `NC(=O)c1ccc(Oc2cccc3cccnc23)c([N+](=O)[O-])c1`: 49.5% (inactive).

Consider `COc1ccccc1NC(=O)N1CCN(c2ccc(F)cc2)CC1`, for which the inhibition was 4.69% (inactive). With `COCCCNC(=S)N1CCC(NC(=O)c2ccco2)CC1`, the inhibition was 0.03% (inactive).

Regarding `CCCCOC(=O)N/N=C/C=C/c1ccccc1`, the inhibition is 5.74% (inactive). Next, `COc1ccc2[nH]cc(CCNC(=S)NC3CCCC3)c2c1`: 4.31% (inactive). Consider `NNC(=O)c1ccc(Cn2cc(Br)cn2)o1`, for which the inhibition was -4.47% (inactive). With `CCn1cnc2cc(NCc3cccs3)ccc21`, the inhibition was 3.06% (inactive). Next, `CN(C)C(CNC(=S)Nc1cccc(Cl)c1)c1ccccc1` (stereo not given): 3.58% (inactive); `Nc1cc2c(cc1C(=O)c1cccc(Br)c1)OCCO2`: 4.56% (inactive). For the molecule `COc1ccc(NC(=O)c2cccc(S(=O)(=O)Nc3ccc(Br)cc3)c2)cn1`, the inhibition was 7.12% (inactive). Next, `Cc1ccc(NS(=O)(=O)c2cc(C(=O)Nc3cccc(N(C)S(C)(=O)=O)c3)ccc2C)c(C)c1`: 8.69% (inactive). As for `Cc1ccc(NS(=O)(=O)c2cc(NC(=O)c3cc4c(s3)CCCC4)ccc2C)c(C)c1`, the inhibition was 6.18% (inactive). Next, `O=C(Nc1cccc(S(=O)(=O)Nc2ccc(Cl)cc2)c1)c1ccc[n+]([O-])c1`: 8.19% (inactive). `CS(=O)(=O)N1CCCC(C(=O)NCCN2CCC(Cc3ccccc3)CC2)C1` (stereo not given): the inhibition was 3.9% (inactive). Next, `CCN(CC)C(=O)C(=O)c1ccn(-c2c(C)csc2C(=O)OC)c1`: 10.3% (inactive); `COc1cccc(/C=C(\C#N)C(=O)NC2CCS(=O)(=O)C2)c1` (stereo not given): -1.08% (inactive).

Regarding `Brc1ccc(C2C3=C(Nc4ncnn42)c2ccccc2OC3c2ccncc2)cc1` (stereo not given), the inhibition is 3.46% (inactive).

In the case of `Fc1ccc(C2C3=C(Nc4ncnn42)c2ccccc2OC3c2ccncc2)cc1` (stereo not given), the inhibition is 1.81% (inactive).

`Cc1ccc(C2c3c(oc4ccccc4c3=O)C(=O)N2c2nncs2)cc1` (stereo not given): the inhibition is -7.54% (inactive). Next, `COc1ccc(CCNC(=O)c2cc(-c3ccccc3OC)on2)cc1OC`: -17.8% (inactive); `O=S1(=O)CCC(=Nc2ccc(Cl)cc2)c2ccsc21`: 3.58% (inactive). On to `COc1ccc(C(=O)O/N=C2\CCS(=O)(=O)c3sccc32)cc1`, for which the inhibition is -3.81% (inactive). As for `COc1ccc(Cl)cc1S(=O)(=O)Oc1ccc(NC(C)=O)cc1`, the inhibition was -3.14% (inactive). Under `C=CCNc1nc(SC)nc2ccsc12` stands 19.7% (inactive).

Regarding `C=CCSc1nc(NC)c2sccc2n1`, the inhibition is 64.3% (inactive). Under `Cc1oc(C)c(C(=O)O)c1COc1ccc(C(=O)O)cc1` stands -4.93% (inactive); under `CN(C)c1oc(COc2ccc(F)cc2)nc1C#N`, 0.53% (inactive). Next, `COc1ccccc1NC(=O)COC(=O)[C@@H]1CCCN1C(=O)c1cccs1`: 2.35% (inactive).

Take `COc1ccc(CCNC(=O)CSc2cn(Cc3ccccc3)c3ccccc23)cc1OC`: the inhibition is 0.69% (inactive). Under `CCOC(=O)CSc1nnc(-c2ccc(S(=O)(=O)N3CCOCC3)cc2)n1-c1ccccc1` stands 14.9% (inactive); under `O=C(CNCC1CCCCC1)Nc1ccc(N2CCCCC2)cc1`, 5.47% (inactive). `CC1CCCCN1CC(=O)Nc1ccc(N2CCCCCC2)cc1` (stereo not given): the inhibition was 7.03% (inactive). Next, `O=[N+]([O-])c1ccc(Sc2ccccc2)nc1`: 1.27% (inactive). In the case of `O=[N+]([O-])c1ccc(Sc2nnnn2-c2ccccc2)c(Cl)c1`, the inhibition was -0.26% (inactive). Next, `O=C(COC(=O)c1cncc(Br)c1)NC1CCCCC1`: 0.66% (inactive); `Cn1cc(/C=N\NC(=O)C2COc3ccccc3O2)c2ccccc21` (stereo not given): 11.9% (inactive). Next, `c1cncc(-c2nc(-c3ccco3)cs2)c1`: 2.43% (inactive); `Cc1ccc(S(=O)(=O)NC(=O)Nc2cc(C)ccc2F)cc1`: -4.28% (inactive); `Cc1ccc(S(=O)(=O)Nc2nc(-c3ccc(F)cc3)cs2)cc1`: -5.33% (inactive). On to `COc1ccccc1N1CCN(C(=O)c2ccc(CN3CCOCC3)cc2)CC1`, for which the inhibition was 4.65% (inactive). Next, `c1ccc(-c2nc(-c3cccnc3)n[nH]2)cc1`: 4.63% (inactive); `Nc1n[nH]c(-c2cccc([N+](=O)[O-])c2)n1`: 2.42% (inactive). Turning to `CCCOc1cccc(C2/C(=C(/O)c3ccc(OC)cc3)C(=O)C(=O)N2CCN(C)C)c1` (stereo not given), the inhibition was -1.44% (inactive). With `Cc1ccc(NC(=S)NCCSc2ccc(Cl)cc2)c(C)c1`, the inhibition is 17.1% (inactive).

Consider `COc1cc(CNCc2ccccn2)ccc1OCc1ccccc1Cl`, for which the inhibition was 61% (inactive). Next, `COc1cc(CNCc2ccccn2)ccc1OCc1cccc(Cl)c1`: 28.4% (inactive); `COc1cc(CNCc2ccccn2)ccc1OCc1ccc(Cl)cc1`: 31.7% (inactive); `COc1cc(CNCc2ccccn2)ccc1OCc1c(Cl)cccc1Cl`: 56.6% (inactive). `Cc1nnc(NC(=O)NCN2C(=O)C3C4C=CC(C4)C3C2=O)s1` (stereo not given): the inhibition is -8.61% (inactive). Under `CCN(CC)P(=O)(Oc1ccccc1)Oc1ccccc1` stands 7.92% (inactive).

As for `C#CCOCCOCCOCCNc1nc(N2CCN(C(=O)[C@H](C(C)C)n3cc(CCO)nn3)CC2)nc(N2CCN(C(=O)[C@H]([C@@H](C)CC)n3cc(CCCCN)nn3)CC2)n1`, the inhibition is 1.48% (inactive). Under `Cc1cccc2nc(-c3cccc(NC(=O)Cc4ccccc4)c3)cn12` stands 10.1% (inactive). Under `c1cncc(CSc2nnc3ccc(-c4ccco4)nn23)c1` stands -0.26% (inactive); under `Cc1ccc(NC(=O)CSc2nnnn2C)cc1S(=O)(=O)N(C)C`, -2.13% (inactive); under `O=C(CSc1ncn[nH]1)Nc1ccc([N+](=O)[O-])cc1Br`, 10.6% (inactive). Next, `Nc1nc(SCC(=O)Nc2ccc(Br)cc2F)n[nH]1`: 0.13% (inactive); `CN(C)CCCCOc1ccc(Br)cc1Cl`: 6.22% (inactive); `CCCCOc1ccc(-c2c(C#N)c(N)nc(SCC(N)=O)c2C#N)cc1`: -5.04% (inactive). Take `CC(C)OC(=O)CSc1nc(N)c(C#N)c(-c2cccs2)c1C#N`: the inhibition was 40.9% (inactive). Turning to `CCCCOC(=O)CSc1nc(N)c(C#N)c(-c2ccc(OCC)cc2)c1C#N`, the inhibition is 57.9% (inactive). As to `CCOC(=O)CC(=O)CSc1nc(N)c(C#N)c(-c2ccc(F)cc2)c1C#N`, the inhibition is -2.96% (inactive). Next, `CCOC(=O)CC(=O)CSc1nc(N)c(C#N)c(-c2ccc(Cl)cc2)c1C#N`: -8.64% (inactive).

Take `CC(C)OC(=O)CSc1nc(N)c(C#N)c(-c2ccco2)c1C#N`: the inhibition was 53.1% (inactive). In the case of `CC(=O)CSc1nc(N)c(C#N)c(-c2cccs2)c1C#N`, the inhibition is -7.14% (inactive). Next, `N#Cc1c(N)nc(SCC(=O)OCc2ccccc2)c(C#N)c1-c1ccco1`: 74% (inactive); `Cc1ccc(-n2c(O)c(C=NCCN3CCOCC3)c(=O)[nH]c2=O)cc1`: 2.96% (inactive). `CCCc1nnc(NC(=O)Nc2ccc(OC)cc2)s1`: the inhibition is -1.18% (inactive). With `COc1ccc(S(=O)(=O)N2CCOCC2)cc1Cl`, the inhibition is 5.97% (inactive). For the molecule `Cc1ccc(N2C(=O)NC(=O)/C(=C/c3cnn(-c4ccc(C)cc4)c3)C2=O)cc1`, the inhibition is 79.9% (inactive).

On to `CCCN1C(=O)c2cc(C(=O)Nc3ccc(OC)c(OC)c3)ccc2C1Nc1ccc(OC)c(OC)c1` (stereo not given), for which the inhibition was 4.17% (inactive). Turning to `CCn1cc(C(=O)N2CCCCC2)c2ccccc21`, the inhibition was -0.75% (inactive). As to `Cn1c(=O)oc2cc(S(=O)(=O)N3CCC4(CC3)OCCO4)ccc21`, the inhibition was -6.19% (inactive).

With `O=C(CSc1nnc(-c2ccncc2)n1Cc1ccco1)OC1CCCCC1`, the inhibition is 0.38% (inactive). Take `CCC(C)(C)n1nnnc1C(c1ccncc1)N1CCN(c2cccc(OC)c2)CC1` (stereo not given): the inhibition was -11.7% (inactive). For `Cc1nc(SCC(=O)NCc2ccco2)c2c3c(sc2n1)CCCC3`, the inhibition was -8.98% (inactive). As for `Cc1cc(NC(=O)CSc2nc(C(C)C)nc3c2c(=O)n(C)c(=O)n3C)no1`, the inhibition is -4.22% (inactive). For `Cc1cc(NC(=O)CSc2nc(C3CC3)nc3sc4c(c23)CCC(C)C4)no1` (stereo not given), the inhibition was -2.86% (inactive). Next, `Cc1cc(NC(=O)CSc2nc(C(C)C)nc3sc(C)c(C)c23)no1`: -4.44% (inactive); `COc1ccccc1/C=C/C(=O)NCC(=O)N/N=C/c1ccccc1[N+](=O)[O-]`: -1.7% (inactive). For the molecule `CN(C)S(=O)(=O)c1ccc(C(=O)OCC(=O)Nc2sc3c(c2C#N)CCCCC3)cc1`, the inhibition is -0.67% (inactive). Next, `CC(C)(C)c1ccc(-c2noc(-c3ccc4c(c3)CCO4)n2)cc1`: 10.1% (inactive); `Nc1c(N(CCO)C(=O)COc2ccc(Cl)cc2)c(=O)[nH]c(=O)n1Cc1ccccc1`: -6.77% (inactive).
